The entries come from a sample that favours the strongest signals as a whole.
Tested on: Fuc(a1-2)Gal(b1-3)GalNAc(b1-3)Gal(a1-4)Gal(b1-4)Glc
Assay: glycan array binding signal (z-score within array); higher = stronger binding
Details: glycan notation: IUPAC condensed, linker removed
Method in brief: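 The binding signal is a Z-score computed within each array and averaged over linkers. Arrays of the same protein sequence at different concentrations or buffers were also averaged together. Data originate from 3228 arrays in the Consortium for Functional Glycomics database, kept only where the protein sequence was available.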

C3b (Homo sapiens), P01024, sequence (P01024 23-667): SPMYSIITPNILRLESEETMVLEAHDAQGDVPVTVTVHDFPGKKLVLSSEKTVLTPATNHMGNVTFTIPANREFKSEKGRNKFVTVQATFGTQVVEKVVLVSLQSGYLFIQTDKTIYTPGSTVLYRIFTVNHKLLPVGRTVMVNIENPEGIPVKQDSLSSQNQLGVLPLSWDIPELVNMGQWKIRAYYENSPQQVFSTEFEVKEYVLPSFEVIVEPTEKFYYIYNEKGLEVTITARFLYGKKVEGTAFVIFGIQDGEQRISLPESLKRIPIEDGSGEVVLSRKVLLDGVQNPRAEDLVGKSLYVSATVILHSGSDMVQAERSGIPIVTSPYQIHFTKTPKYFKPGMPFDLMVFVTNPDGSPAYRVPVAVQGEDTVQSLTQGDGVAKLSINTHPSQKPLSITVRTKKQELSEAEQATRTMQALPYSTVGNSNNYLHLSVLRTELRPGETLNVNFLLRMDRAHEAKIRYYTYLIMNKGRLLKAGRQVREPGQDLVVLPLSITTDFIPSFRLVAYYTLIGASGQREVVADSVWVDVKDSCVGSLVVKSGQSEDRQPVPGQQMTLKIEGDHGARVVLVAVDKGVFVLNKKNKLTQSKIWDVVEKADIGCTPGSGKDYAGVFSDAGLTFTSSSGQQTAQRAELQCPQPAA
Aggrecan (Rattus norvegicus), NP_071526, sequence (chain, as listed by the source): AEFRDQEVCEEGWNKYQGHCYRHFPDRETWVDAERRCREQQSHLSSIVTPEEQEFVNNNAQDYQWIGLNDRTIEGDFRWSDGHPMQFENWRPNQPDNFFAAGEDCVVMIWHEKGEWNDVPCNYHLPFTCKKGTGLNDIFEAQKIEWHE
PILRb (Mus musculus), Q2YSF2, sequence (Q2YSF2 entry or part of it): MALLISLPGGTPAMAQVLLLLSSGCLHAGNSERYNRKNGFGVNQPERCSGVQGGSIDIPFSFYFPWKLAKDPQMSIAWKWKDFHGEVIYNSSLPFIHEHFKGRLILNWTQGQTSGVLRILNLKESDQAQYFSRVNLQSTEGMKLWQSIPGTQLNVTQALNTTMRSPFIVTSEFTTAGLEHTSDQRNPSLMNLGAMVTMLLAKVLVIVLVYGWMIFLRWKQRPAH

Substance	glycan array binding signal (z-score)
Aggrecan (Rattus norvegicus), NP_071526	-0.123
C3b (Homo sapiens), P01024	0.194
PILRb (Mus musculus), Q2YSF2	-0.245

Reference: the supplement of paper PMC8728848
